For 13 compounds, growth results are on record in PubChem BioAssay (NCI).

The panel holds about 83,000 compounds, 20% with a hit somewhere; the sample as a whole holds those more often.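 Activity criterion: percent growth below 10, measured after cells in 96-well plates were exposed to a single compound concentration for 48 hours.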 Unmarked numbers belong to inactive results. The source made the active and inactive calls.

Among the test systems are SR leukemia; RPMI-8226 leukemia; OVCAR-8 ovarian; OVCAR-5 ovarian; OVCAR-4 ovarian; SK-OV-3 ovarian; IGROV1 ovarian; OVCAR-3 ovarian; HS 578T breast; NCI/ADR-RES ovarian.
Holding throughout (assay): NCI-60 one-dose screen, 48 h (100 = growth as untreated, 0 = no growth, -100 = all killed)
Holding throughout (conditions): 10 µM unless noted

For `CCCCCCCCCCCCOB(OCCCCCCCCCCCC)OCCCCCCCCCCCC`, the growth in the test on SR leukemia was 89.8%; with RPMI-8226 leukemia, 95.8%; with OVCAR-8 ovarian it was 101%; with OVCAR-5 ovarian, 110%; in the test on OVCAR-4 ovarian, 121%; in the test with SK-OV-3 ovarian, -1.64% (active). In addition, the growth was 107% in the test with IGROV1 ovarian, 74.3% with OVCAR-3 ovarian, 107% in the test on HS 578T breast and 97.6% with NCI/ADR-RES ovarian.
As to `CC(=O)n1cc([C@H]2CC[C@H](c3cn(C(C)=O)c4ccccc34)c3c2[nH]c2ccccc32)c2ccccc21`, the growth in the test on SR leukemia is 93.9%; in the test with RPMI-8226 leukemia, 50.8%; in the test with OVCAR-8 ovarian it was 89.5%; in the test with OVCAR-5 ovarian it was 102%; with OVCAR-4 ovarian, 77.7%; in the test on SK-OV-3 ovarian, 80.4%. Besides, the growth was 58.3% with IGROV1 ovarian, 76.3% in the test on OVCAR-3 ovarian, 106% with HS 578T breast and 80.7% with NCI/ADR-RES ovarian.
Take `CN(C)C/C=C/C(=O)Nc1cc2c(Nc3cccc(Cl)c3F)ncnc2cc1OCCOC(F)F`: the growth with SR leukemia was 51.6%; in the test on RPMI-8226 leukemia, 58.6%; with OVCAR-8 ovarian, 34.7%; in the test on OVCAR-5 ovarian it was 29.7%; in the test on OVCAR-4 ovarian, 27.9%; in the test on SK-OV-3 ovarian it was -0.955% (active). Moreover, the growth with IGROV1 ovarian was -21.7% (active); with OVCAR-3 ovarian it was 23.9%; with HS 578T breast it was 11.2%; in the test on NCI/ADR-RES ovarian, 32.9%.
As to `CCCCCCCCCN1C(=O)/C(=c2\sc3n(c2=O)C2C(NN=3)N(CC)C(=O)N2CC)c2ccccc21` (stereo unspecified), the growth is 5.57% (active) with SR leukemia; 80.4% in the test with RPMI-8226 leukemia; 36.7% with OVCAR-8 ovarian; 80.8% in the test with OVCAR-5 ovarian; 13.2% in the test with OVCAR-4 ovarian; 93.7% with SK-OV-3 ovarian. For the same compound, the growth was 54.1% with IGROV1 ovarian, 21.1% in the test with OVCAR-3 ovarian, 26.7% in the test with HS 578T breast and 46.9% in the test on NCI/ADR-RES ovarian.
Take `C/C(=N\NC(=O)CC#N)c1cc2cc(Cl)ccc2o1`: the growth was 84.8% in the test with SR leukemia; 90.2% in the test on RPMI-8226 leukemia; 109% in the test with OVCAR-8 ovarian; 105% with OVCAR-5 ovarian; 91.5% in the test with OVCAR-4 ovarian; 98.8% in the test with SK-OV-3 ovarian. For the same compound, the growth is 96.8% with IGROV1 ovarian, 102% in the test on OVCAR-3 ovarian, 14.9% in the test on HS 578T breast and 110% in the test on NCI/ADR-RES ovarian.
In the case of `Cc1sc(N=Nc2ccc(N(C)C)cc2)[n+]([O-])c1C`, the growth in the test with SR leukemia was 98.2%; in the test on RPMI-8226 leukemia it was 106%; in the test on OVCAR-8 ovarian, 101%; with OVCAR-5 ovarian, 107%; in the test on OVCAR-4 ovarian it was 94.2%; in the test on SK-OV-3 ovarian, 104%. Besides, the growth in the test with IGROV1 ovarian was 93.4%; in the test with OVCAR-3 ovarian it was 96%; in the test on HS 578T breast, 96.3%.
As for `Cc1cnc(NC(=O)C(Cc2ccccc2)NC(=O)c2ccccc2)s1` (stereo unspecified), the growth in the test with SR leukemia was 41%; in the test with RPMI-8226 leukemia it was -15.7% (active); in the test on OVCAR-8 ovarian, 92.6%; with OVCAR-5 ovarian it was 106%; in the test on OVCAR-4 ovarian, 59.4%; in the test on SK-OV-3 ovarian, 108%. The growth in the test on IGROV1 ovarian is -19.6% (active); in the test on OVCAR-3 ovarian, 83.8%; with HS 578T breast it was 85.8%; with NCI/ADR-RES ovarian, 65.6%.
With `CCc1cccc(C)c1NC(=O)c1sc2nc3c(cc2c1N)C(=O)CCC3`, the growth was 2.24% (active) with SR leukemia; 9.64% (active) in the test with RPMI-8226 leukemia; 27.9% with OVCAR-8 ovarian; 29.2% with OVCAR-5 ovarian; 76.3% with OVCAR-4 ovarian; 10.4% in the test with SK-OV-3 ovarian. Besides, the growth is 30.7% with IGROV1 ovarian, -26% (active) in the test on OVCAR-3 ovarian, 24.8% in the test with HS 578T breast and 8.17% (active) in the test with NCI/ADR-RES ovarian.
With `O=C(NCCc1c[nH]c2ccccc12)C1Cc2ccccc2CN1C(=O)c1ccco1` (stereo unspecified), the growth in the test with SR leukemia was 65.5%; in the test on RPMI-8226 leukemia it was 87.3%; with OVCAR-8 ovarian, 100%; in the test with OVCAR-5 ovarian, 125%; with OVCAR-4 ovarian, 96.9%; in the test on SK-OV-3 ovarian, 125%. In addition, the growth with IGROV1 ovarian was 3.58% (active); in the test on OVCAR-3 ovarian it was 104%; in the test on HS 578T breast, 118%; in the test with NCI/ADR-RES ovarian it was 128%.
Turning to `CCn1cc(C2NC(=O)c3cc(F)ccc3N2)c2cccc(Cl)c21` (stereo unspecified), the growth with SR leukemia is -10.1% (active); with RPMI-8226 leukemia it was 9.88% (active); with OVCAR-8 ovarian, -35.9% (active); in the test on OVCAR-5 ovarian it was 36%; with OVCAR-4 ovarian, 39.4%; in the test on SK-OV-3 ovarian it was 27.7%. The growth with IGROV1 ovarian was 18.2%; in the test on OVCAR-3 ovarian, 6.84% (active); in the test with HS 578T breast, 12.4%; in the test on NCI/ADR-RES ovarian it was 1.68% (active).
Consider `CNC(=O)Cc1nc(-c2cccc(NS(=O)(=O)c3c(F)cccc3F)c2F)c(-c2ccnc(Nc3ccccc3)n2)s1`, for which the growth in the test on SR leukemia was 76.4%; in the test with RPMI-8226 leukemia it was 101%; in the test on OVCAR-8 ovarian, 57.8%; in the test with OVCAR-5 ovarian, 32.9%; with OVCAR-4 ovarian it was 124%; in the test with SK-OV-3 ovarian, 29.9%. For the same compound, the growth in the test on IGROV1 ovarian was 17.5%; in the test with OVCAR-3 ovarian, 77.2%; in the test with HS 578T breast, 64.5%; in the test with NCI/ADR-RES ovarian it was 104%.
For the compound `COc1ccc(-n2cnc3c(sc4ncc(Cl)cc43)c2=O)cc1`, the growth is 71.2% with SR leukemia; 48.2% with RPMI-8226 leukemia; 87.9% in the test on OVCAR-8 ovarian; 98.6% in the test with OVCAR-5 ovarian; 101% with OVCAR-4 ovarian; 84.8% with SK-OV-3 ovarian. Moreover, the growth in the test on IGROV1 ovarian is 65.7%; in the test with OVCAR-3 ovarian, 53.8%.
Take `O=C(O)Cc1ccc2c(c1)Cc1cccnc1O2`: the growth in the test on SR leukemia is 96.8%; in the test with RPMI-8226 leukemia it was 105%; in the test on OVCAR-8 ovarian, 103%; in the test on OVCAR-5 ovarian, 101%; in the test on OVCAR-4 ovarian, 101%; in the test with SK-OV-3 ovarian, 103%. The growth is 96.6% with IGROV1 ovarian, 108% in the test with OVCAR-3 ovarian and 107% with HS 578T breast.
